Assay outcomes from PubChem BioAssay.
Bst PK mod: modulators of Bacillus stearothermophilus pyruvate kinase. actives 1.2% (n = 51,000). AID 361. purified pyruvate kinase, luminescence ATP production; ribose 5-phosphate activator present at AC10. Potency, µM; in the data active means potency below about 11 µM; inconclusive means mostly about 12 µM to 25 µM;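 the screen sought inhibitors and activators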
TSHR ag: activates the human thyroid stimulating hormone receptor. P16473. HEK293-CNG-TSHR cells (CNG channel as cAMP sensor), membrane potential dye, cAMP. Potency, µM (highest dose often 57.1 µM), most hits filed as activators. actives 0.48% (n = 73,000); active means well fitted activation curve with a large enough effect in the main read-out, with a control signal flat, not every such curve was filed as active; inconclusive means small, poorly fitted or top-dose-only effect, or a change in a side signal; inactive means no such curve, though single readings can be large or run the other way; reference of the percent scale not stated here;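 further: the control signal comes from parental cells without the receptor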
Target sequence (P16473 whole entry, looked up): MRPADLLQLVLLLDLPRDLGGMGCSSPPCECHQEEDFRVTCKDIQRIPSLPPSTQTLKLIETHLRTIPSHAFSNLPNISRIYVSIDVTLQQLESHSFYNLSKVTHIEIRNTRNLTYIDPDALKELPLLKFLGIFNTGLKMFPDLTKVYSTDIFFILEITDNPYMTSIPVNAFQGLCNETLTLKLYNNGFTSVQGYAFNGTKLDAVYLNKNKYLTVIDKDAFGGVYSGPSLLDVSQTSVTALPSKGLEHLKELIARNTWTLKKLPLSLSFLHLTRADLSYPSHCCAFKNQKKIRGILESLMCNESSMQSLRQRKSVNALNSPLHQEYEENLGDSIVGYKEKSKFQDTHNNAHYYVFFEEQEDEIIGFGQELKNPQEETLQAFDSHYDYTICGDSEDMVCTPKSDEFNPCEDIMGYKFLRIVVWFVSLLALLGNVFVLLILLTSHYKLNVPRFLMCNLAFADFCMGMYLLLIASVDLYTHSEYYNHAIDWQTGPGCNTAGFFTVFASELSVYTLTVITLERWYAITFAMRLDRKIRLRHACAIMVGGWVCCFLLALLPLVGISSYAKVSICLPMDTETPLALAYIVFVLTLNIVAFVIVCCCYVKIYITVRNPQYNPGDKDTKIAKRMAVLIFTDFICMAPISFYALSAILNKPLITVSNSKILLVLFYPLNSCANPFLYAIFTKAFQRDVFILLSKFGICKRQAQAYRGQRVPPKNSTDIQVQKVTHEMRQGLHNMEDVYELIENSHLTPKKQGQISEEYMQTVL
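cAMP rise detected as CNG-channel membrane depolarization by fluorescent dye (emission 590 nm), 30 min after compound, following 60 min dye loading containing 100 uM RO 20-1724 at room temperature. Cells: TSHR/CNG HEK 293, with parental CNG HEK 293 as control.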
Luciferase inh: firefly luciferase inhibition; purified firefly luciferase, luminescence, 8 min; Potency, µM (doses to about 57.1 µM), usual class: inhibitors; actives 2.2% (n = 72,000); AID 411; further: nearly all actives have a fitted effect of over 40% in size
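Titration-based qHTS; buffer 50 mM imidazole pH 7.2, 50 mM KCl, 7 mM MgCl2, 10 uM ATP, 0.01% Tween 20, 0.05% BSA; luciferase/luciferin detector mix added after compound; 8 min, ambient; luminescence.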
HEK293 cAMP ctrl: parental HEK293 cAMP activation (counter-screen) | parental HEK293 CNG cAMP sensor, membrane potential fluorescence | Potency, µM (series often up to 57.1 µM), actives largely listed as activators | actives 2.5% (n = 73,000) | AID 938; further: nearly all actives have a fitted effect of over 55% in size
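Counterscreen for endogenous-receptor signalling: CNG-channel HEK 293 cells report cAMP rise by membrane depolarization. After 60 min dye equilibration with 100 uM RO 20-1724, compounds incubated 30 min before bottom-read fluorescence at 590 nm.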
Large screens that a line does not name were inactive. Sampled rows, rich in hits. Any-hit rate of the full collection: about 5.2%. Unless noted, the call rests on the fitted dose curve; in most records, active means well fitted curve in the direction sought with a large enough effect; inconclusive means small, poorly fitted or top-dose-only effect, or another doubt; inactive means no such curve, though single readings can be large; an effect the other way counts as inactive or inconclusive.

CCC(C)(C(=O)NC1CCCC1)N(Cc1cccs1)C(=O)Cc1cccs1 (stereo unspecified)	TSHR ag inconclusive, HEK293 cAMP ctrl 2.5µM
CN1/C(=C\C(=O)C(F)F)C(C)(C)c2ccccc21	TSHR ag inconclusive, HEK293 cAMP ctrl 31.6µM (no result: Bst PK mod)
COc1ccccc1-c1nn2c(C3COc4ccccc4O3)nnc2s1 (stereo unspecified)	TSHR ag inconclusive, HEK293 cAMP ctrl 25.1µM
COc1ccc(C(=O)/C=C/Nc2cc(C)on2)c(OC)c1	Bst PK mod 3.8, Luciferase inh 3.16µM
COc1ccccc1N1CCN(C(=O)CSc2nc(C)c(Cc3ccccc3)c(=O)[nH]2)CC1	TSHR ag inconclusive, HEK293 cAMP ctrl 25µM
O=S(=O)(c1cccs1)N1CN(Cc2cccs2)c2nc3ccccc3nc21	TSHR ag inconclusive, HEK293 cAMP ctrl inconclusive
CC1CC(C)(C)Nc2ccc(OC(=O)c3ccco3)cc21 (stereo unspecified)	Luciferase inh 13µM (no result: Bst PK mod)
CCOn1c(=O)c(=O)n(OCc2ccccc2)c2ccccc21	TSHR ag 3.2µM (no result: Bst PK mod)
O=C(O)CSc1nc(-c2ccccc2)nc2c1oc1ccccc12	Bst PK mod inconclusive
O=C(c1ccc(Cl)cc1)c1ccc(OCC(=O)N2CCOCC2)cc1	none
Oc1cc2c(cc1O)[C@H](c1ccccc1)CNCC2	Luciferase inh inconclusive (no result: Bst PK mod)
COc1ncc2ncc(=O)n(Cc3cccs3)c2n1	TSHR ag inconclusive, HEK293 cAMP ctrl inconclusive (no result: Bst PK mod)
Cc1ccc(-c2nnc(-c3ccc4ccccc4c3)o2)cc1	TSHR ag inconclusive, HEK293 cAMP ctrl inconclusive (no result: Bst PK mod)
N=C1C(c2nc3ccccc3[nH]2)=C(O)CN1c1ccccc1	none (no result: Bst PK mod)
COc1ccc(-n2nc(C(=O)NCC(=O)N3CCN(c4ccccn4)CC3)c3ccccc3c2=O)cc1	Bst PK mod 8.23, Luciferase inh 3.16µM
Cc1cc2c(=O)n(Cc3ccco3)c(SCC(=O)N3CCCc4ccccc43)nc2s1	TSHR ag inconclusive, HEK293 cAMP ctrl 31.6µM
Cc1ccc(OCC(=O)Nc2ccc3c(c2)nc(CCN2CCOCC2)n3C)cc1	TSHR ag inconclusive, HEK293 cAMP ctrl 25µM (no result: Bst PK mod)
Cc1cc(/C=N/n2cnnc2)c(C)n1-c1ccc(Cl)cc1Cl	TSHR ag inconclusive, HEK293 cAMP ctrl 3.2µM (no result: Bst PK mod)
Cc1cc(C)c(C(=O)OCCNC(=O)c2cccnc2)cc1C	none
CSc1nc(NCc2ccco2)c2c3c(sc2n1)CN(C)CC3	TSHR ag inconclusive, HEK293 cAMP ctrl 25.1µM
CCn1c(SCC(=O)N2CCCc3ccccc32)nc2ccccc2c1=O	TSHR ag inconclusive, HEK293 cAMP ctrl 10µM
Cc1sc(-n2c(C)cc(/C=N/n3cnnc3)c2C)c(C#N)c1C	none (no result: TSHR ag, HEK293 cAMP ctrl)
CCCCOCCCNC(=O)c1ccc2c(c1)OCO2	none (no result: Bst PK mod)
CCCn1c(N2CCN(S(=O)(=O)Cc3ccccc3)CC2)nc2ccccc21	TSHR ag inconclusive, HEK293 cAMP ctrl 25.1µM
CN1/C(=C/C(=O)c2nc(S(C)(=O)=O)ncc2Cl)C(C)(C)c2ccccc21	none
CN1/C(=C\C(=O)COC(=O)C2COc3ccccc3O2)C(C)(C)c2ccccc21 (stereo unspecified)	none
COCCOC(=O)C1=C(C)NC2=C(C(=O)CCC2)C1c1ccc(N(C)C)cc1 (stereo unspecified)	none (no result: Bst PK mod)
O=C(CCN1C(=O)c2ccccc2C1=O)N1CCN(c2ccccn2)CC1	none
COC(=O)COc1ccc(S(=O)(=O)N2CCN(c3ccccc3F)CC2)cc1	TSHR ag inconclusive, HEK293 cAMP ctrl inconclusive
CCCCC(c1nnnn1CS(=O)(=O)c1ccc(C)cc1)N1CCN(c2ccccc2)CC1 (stereo unspecified)	none
CCCC[C@@H]1C[C@H]1C(NC(=O)c1ccco1)c1ccc(-c2ccccc2)cc1 (stereo partly specified)	none (no result: Bst PK mod, Luciferase inh)
CCN(C(=O)c1ccco1)c1nc(CC(=O)Nc2ccc(Cl)cc2)cs1	TSHR ag inconclusive, HEK293 cAMP ctrl inconclusive
CCNc1ncc2nc(-c3ccc(OC)cc3)c(=O)n(-c3ccc(OC)cc3)c2n1	TSHR ag inconclusive, HEK293 cAMP ctrl 32µM (no result: Bst PK mod)
COCCn1nnnc1CN(Cc1cccnc1)Cc1cc2cc(OC)ccc2[nH]c1=O	none
CCC(C)(C)n1nnnc1CN(Cc1cccs1)Cc1cc2cc(OC)ccc2[nH]c1=O	TSHR ag inconclusive, HEK293 cAMP ctrl 16µM
COc1ccc(C(=O)C2CCN(C(=O)c3ccco3)CC2)cc1	none
Nc1nc(-c2ccco2)nc(N2CCCCC2)n1	none
CCCCc1c2ccccc2nc2[nH]c3ccccc3c12	TSHR ag inconclusive, HEK293 cAMP ctrl 13µM (no result: Bst PK mod, Luciferase inh)
CCS(=O)(=O)NCCc1cc2c(OC)ccc(OC)c2[nH]c1=O	Bst PK mod 11
O=C(c1ccc(C23CC4CC(CC(C4)C2)C3)o1)N1CCOCC1	TSHR ag 12.6µM
